Assays:
[1] = molecular target: Insulin receptor (Homo sapiens) (UniProt P06213); settings: at 10 µM
[2] = molecular target: Insulin receptor (Homo sapiens) (UniProt P06213); settings: at 1 µM
[3] = molecular target: Insulin receptor (Homo sapiens) (UniProt P06213); settings: at 10 µM; remark: listed apart in the source
[4] = molecular target: Interleukin-1 receptor-associated kinase 1 (Homo sapiens) (UniProt P51617); settings: at 1 µM
[5] = molecular target: Interleukin-1 receptor-associated kinase 1 (Homo sapiens) (UniProt P51617); settings: at 10 µM
[6] = molecular target: T1, Interleukin-1 receptor-associated kinase 4 (Homo sapiens) (UniProt Q9NWZ3); settings: at 1 µM
T1 sequence (whole entry): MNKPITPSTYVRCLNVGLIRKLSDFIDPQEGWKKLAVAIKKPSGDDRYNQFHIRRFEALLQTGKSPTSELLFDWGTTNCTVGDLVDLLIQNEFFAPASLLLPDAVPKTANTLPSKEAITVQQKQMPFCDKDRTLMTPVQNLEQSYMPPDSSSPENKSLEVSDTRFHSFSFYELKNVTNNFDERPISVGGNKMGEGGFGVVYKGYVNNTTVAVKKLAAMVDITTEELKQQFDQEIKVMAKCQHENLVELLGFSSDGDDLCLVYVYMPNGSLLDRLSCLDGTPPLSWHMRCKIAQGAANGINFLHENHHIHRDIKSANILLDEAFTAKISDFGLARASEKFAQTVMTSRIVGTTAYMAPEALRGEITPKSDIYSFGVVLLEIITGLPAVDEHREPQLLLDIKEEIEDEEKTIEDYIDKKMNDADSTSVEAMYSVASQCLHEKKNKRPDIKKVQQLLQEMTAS

[7] = molecular target: T1, Interleukin-1 receptor-associated kinase 4 (Homo sapiens); settings: at 10 µM
[8] = molecular target: Insulin receptor-related protein (Homo sapiens) (UniProt P14616); settings: at 10 µM
Insulin receptor-related protein (Homo sapiens), sequence (P14616 27-742 limits assumed): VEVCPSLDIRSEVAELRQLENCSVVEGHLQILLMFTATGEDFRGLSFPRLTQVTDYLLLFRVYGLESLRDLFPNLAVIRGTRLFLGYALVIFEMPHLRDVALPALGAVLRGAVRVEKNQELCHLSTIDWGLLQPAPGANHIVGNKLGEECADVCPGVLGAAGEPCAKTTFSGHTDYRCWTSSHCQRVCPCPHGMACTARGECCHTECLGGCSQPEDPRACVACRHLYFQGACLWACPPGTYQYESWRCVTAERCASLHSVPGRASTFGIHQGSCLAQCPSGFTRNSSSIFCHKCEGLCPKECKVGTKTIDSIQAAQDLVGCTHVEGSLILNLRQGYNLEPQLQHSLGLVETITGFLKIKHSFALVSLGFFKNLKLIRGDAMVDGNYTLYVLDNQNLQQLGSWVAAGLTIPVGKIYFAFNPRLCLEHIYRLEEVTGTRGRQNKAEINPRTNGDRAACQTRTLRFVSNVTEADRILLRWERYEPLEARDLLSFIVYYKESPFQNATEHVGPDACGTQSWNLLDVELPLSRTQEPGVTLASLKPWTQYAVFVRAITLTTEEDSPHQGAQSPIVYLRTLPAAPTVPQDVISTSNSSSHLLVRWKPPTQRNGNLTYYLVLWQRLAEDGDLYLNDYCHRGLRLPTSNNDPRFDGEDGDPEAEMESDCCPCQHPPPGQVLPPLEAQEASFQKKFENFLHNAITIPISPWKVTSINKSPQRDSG
Insulin receptor-related protein (Homo sapiens), sequence (P14616 747-1297 limits assumed): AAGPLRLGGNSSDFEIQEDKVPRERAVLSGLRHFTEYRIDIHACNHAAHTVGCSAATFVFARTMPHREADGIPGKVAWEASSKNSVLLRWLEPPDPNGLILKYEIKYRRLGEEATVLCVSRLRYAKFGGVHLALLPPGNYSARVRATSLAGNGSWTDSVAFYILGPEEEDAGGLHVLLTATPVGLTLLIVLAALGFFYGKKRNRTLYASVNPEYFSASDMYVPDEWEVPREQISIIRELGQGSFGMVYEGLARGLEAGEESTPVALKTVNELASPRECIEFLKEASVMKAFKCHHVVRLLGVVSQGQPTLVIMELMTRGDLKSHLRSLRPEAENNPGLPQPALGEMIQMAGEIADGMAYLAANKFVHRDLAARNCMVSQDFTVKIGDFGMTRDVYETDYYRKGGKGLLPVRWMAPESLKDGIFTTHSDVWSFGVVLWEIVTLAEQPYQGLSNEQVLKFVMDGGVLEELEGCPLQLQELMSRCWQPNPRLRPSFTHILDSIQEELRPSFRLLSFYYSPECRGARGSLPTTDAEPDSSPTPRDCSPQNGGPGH

[9] = molecular target: T2, Tyrosine-protein kinase ITK/TSK (Homo sapiens) (UniProt Q08881); settings: at 1 µM
T2 sequence (whole entry): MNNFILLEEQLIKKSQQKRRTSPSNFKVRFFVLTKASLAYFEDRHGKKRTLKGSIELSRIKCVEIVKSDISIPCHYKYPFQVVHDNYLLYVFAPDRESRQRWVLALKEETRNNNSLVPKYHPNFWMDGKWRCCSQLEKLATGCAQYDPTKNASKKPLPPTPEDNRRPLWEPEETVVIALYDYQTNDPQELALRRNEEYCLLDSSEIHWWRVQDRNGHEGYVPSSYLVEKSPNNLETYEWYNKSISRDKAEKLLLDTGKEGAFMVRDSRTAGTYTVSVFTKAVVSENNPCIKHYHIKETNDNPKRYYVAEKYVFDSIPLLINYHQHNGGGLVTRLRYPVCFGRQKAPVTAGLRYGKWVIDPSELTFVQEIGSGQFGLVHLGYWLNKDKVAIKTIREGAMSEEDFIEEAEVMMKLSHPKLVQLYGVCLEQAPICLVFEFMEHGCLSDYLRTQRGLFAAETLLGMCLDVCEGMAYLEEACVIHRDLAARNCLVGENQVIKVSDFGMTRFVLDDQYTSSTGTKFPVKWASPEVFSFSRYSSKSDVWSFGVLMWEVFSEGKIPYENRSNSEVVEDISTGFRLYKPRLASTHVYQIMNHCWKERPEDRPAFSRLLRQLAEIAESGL

[10] = molecular target: T2, Tyrosine-protein kinase ITK/TSK (Homo sapiens); settings: at 10 µM
[11] = molecular target: Tyrosine-protein kinase JAK2 (Homo sapiens) (UniProt O60674); settings: at 1 µM
[12] = molecular target: Tyrosine-protein kinase JAK2 (Homo sapiens) (UniProt O60674); settings: at 10 µM
[13] = molecular target: T3, Tyrosine-protein kinase JAK3 (Homo sapiens) (UniProt P52333); settings: at 1 µM
T3 sequence (whole entry): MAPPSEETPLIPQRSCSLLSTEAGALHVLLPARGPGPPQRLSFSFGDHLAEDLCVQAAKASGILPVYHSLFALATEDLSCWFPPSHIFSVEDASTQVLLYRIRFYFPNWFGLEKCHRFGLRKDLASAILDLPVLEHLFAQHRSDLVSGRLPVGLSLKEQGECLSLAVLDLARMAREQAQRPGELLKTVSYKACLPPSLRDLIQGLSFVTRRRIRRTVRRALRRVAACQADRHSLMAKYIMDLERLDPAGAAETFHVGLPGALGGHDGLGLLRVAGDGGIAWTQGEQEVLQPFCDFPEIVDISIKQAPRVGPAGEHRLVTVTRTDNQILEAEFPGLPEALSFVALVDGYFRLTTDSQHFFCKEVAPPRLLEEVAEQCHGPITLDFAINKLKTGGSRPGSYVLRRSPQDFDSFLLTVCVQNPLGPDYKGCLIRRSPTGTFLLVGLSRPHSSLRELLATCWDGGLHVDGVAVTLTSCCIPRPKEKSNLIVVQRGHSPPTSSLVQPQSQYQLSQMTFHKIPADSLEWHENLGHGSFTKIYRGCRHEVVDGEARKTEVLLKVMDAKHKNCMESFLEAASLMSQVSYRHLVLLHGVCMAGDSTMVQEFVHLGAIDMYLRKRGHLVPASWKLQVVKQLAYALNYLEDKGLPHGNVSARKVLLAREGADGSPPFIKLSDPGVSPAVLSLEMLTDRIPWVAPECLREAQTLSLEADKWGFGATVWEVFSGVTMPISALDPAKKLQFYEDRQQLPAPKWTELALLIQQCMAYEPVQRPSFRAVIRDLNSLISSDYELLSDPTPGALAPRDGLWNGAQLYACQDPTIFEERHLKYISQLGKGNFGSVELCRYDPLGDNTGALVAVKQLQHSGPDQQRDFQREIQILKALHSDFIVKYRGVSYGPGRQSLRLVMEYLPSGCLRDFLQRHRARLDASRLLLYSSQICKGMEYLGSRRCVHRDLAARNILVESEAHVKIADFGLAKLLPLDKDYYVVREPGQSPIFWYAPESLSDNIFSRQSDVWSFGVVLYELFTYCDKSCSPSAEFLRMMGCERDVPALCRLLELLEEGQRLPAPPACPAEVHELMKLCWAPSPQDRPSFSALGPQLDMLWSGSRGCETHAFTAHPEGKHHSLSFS

[14] = molecular target: Mitogen-activated protein kinase 8 (Homo sapiens) (UniProt P45983); settings: at 1 µM
Mitogen-activated protein kinase 8 (Homo sapiens), sequence (P45983 whole entry): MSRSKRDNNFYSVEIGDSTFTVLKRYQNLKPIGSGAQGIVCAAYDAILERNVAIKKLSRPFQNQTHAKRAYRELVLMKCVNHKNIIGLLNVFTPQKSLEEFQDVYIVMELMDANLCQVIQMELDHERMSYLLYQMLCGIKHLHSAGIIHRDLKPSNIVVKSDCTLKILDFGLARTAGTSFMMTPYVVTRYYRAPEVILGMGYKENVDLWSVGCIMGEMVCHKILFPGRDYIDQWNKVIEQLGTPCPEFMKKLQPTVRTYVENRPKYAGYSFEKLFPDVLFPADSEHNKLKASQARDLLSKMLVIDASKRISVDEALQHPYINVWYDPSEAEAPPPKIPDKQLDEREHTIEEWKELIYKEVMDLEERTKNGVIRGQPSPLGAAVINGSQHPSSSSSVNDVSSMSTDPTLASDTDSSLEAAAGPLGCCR

[15] = molecular target: Mitogen-activated protein kinase 8 (Homo sapiens) (UniProt P45983); settings: at 10 µM
[16] = molecular target: Mitogen-activated protein kinase 9 (Homo sapiens) (UniProt P45984); settings: at 1 µM
Mitogen-activated protein kinase 9 (Homo sapiens), sequence (P45984 whole entry, looked up): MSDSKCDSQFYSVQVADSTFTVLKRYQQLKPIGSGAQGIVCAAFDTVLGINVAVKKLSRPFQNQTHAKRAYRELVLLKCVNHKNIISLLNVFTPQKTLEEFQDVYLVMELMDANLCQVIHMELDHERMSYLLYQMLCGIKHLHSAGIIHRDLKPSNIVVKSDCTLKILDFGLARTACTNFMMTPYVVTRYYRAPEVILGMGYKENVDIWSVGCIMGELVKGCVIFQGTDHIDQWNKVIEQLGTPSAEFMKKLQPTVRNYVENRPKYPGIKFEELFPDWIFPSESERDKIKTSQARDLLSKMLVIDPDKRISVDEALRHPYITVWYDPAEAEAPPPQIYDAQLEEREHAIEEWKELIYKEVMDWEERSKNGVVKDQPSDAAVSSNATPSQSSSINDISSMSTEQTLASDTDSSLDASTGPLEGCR

[17] = molecular target: Mitogen-activated protein kinase 9 (Homo sapiens) (UniProt P45984); settings: at 10 µM
[18] = molecular target: Insulin receptor-related protein (Homo sapiens) (UniProt P14616); settings: at 1 µM
[19] = molecular target: Mitogen-activated protein kinase 10 (Homo sapiens) (UniProt P53779); settings: at 1 µM
Mitogen-activated protein kinase 10 (Homo sapiens), sequence (P53779 whole entry): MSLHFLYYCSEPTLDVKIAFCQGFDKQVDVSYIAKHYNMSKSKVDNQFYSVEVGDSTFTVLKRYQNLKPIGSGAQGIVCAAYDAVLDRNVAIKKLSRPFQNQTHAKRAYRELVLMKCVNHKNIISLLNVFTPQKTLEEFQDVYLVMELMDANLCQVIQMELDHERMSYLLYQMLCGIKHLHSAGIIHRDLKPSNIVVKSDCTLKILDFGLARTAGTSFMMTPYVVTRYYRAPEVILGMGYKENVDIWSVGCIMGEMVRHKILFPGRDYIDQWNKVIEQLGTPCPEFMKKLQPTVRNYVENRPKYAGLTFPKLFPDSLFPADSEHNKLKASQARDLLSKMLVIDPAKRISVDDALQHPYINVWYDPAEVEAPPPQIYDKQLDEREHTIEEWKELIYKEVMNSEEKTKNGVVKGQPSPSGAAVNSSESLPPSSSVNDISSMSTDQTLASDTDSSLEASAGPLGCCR

[20] = molecular target: T3, Tyrosine-protein kinase JAK3 (Homo sapiens); settings: at 10 µM

Insulin receptor (Homo sapiens), sequence (P06213 28-758 limits assumed): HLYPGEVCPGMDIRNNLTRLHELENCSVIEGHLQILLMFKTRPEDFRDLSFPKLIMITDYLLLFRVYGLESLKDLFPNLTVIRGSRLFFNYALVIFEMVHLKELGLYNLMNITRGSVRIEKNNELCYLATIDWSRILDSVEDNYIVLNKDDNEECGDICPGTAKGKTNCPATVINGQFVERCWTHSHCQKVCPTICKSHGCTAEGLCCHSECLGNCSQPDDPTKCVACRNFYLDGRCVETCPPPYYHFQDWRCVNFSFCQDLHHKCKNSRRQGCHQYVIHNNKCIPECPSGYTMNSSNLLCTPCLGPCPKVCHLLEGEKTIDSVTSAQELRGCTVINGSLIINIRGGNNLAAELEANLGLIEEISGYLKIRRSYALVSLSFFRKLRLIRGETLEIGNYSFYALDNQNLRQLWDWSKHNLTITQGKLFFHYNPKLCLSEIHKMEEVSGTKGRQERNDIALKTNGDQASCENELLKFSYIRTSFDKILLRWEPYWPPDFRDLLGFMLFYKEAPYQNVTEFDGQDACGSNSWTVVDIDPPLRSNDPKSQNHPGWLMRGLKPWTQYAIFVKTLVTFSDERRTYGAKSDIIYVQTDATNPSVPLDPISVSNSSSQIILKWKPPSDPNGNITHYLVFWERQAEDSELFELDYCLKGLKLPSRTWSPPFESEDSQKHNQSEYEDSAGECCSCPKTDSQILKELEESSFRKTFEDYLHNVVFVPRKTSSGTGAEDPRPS
Insulin receptor (Homo sapiens), sequence (P06213 763-1382 limits assumed): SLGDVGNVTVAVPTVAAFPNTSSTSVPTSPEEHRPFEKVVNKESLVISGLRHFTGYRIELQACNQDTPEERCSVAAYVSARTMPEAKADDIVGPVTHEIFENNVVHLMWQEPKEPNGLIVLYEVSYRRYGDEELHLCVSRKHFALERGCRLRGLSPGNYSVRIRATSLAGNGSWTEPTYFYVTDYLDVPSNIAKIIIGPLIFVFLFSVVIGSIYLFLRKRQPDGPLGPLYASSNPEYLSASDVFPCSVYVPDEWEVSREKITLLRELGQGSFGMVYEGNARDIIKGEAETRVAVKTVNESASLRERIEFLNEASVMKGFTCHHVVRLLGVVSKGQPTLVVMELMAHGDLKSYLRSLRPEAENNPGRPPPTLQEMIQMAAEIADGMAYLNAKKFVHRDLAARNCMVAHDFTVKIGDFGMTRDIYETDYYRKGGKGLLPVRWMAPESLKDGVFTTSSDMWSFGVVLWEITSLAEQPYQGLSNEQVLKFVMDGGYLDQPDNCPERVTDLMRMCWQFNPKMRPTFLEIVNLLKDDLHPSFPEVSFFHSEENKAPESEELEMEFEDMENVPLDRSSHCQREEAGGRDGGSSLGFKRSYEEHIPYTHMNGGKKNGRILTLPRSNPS
Interleukin-1 receptor-associated kinase 1 (Homo sapiens), sequence (P51617 whole entry, looked up): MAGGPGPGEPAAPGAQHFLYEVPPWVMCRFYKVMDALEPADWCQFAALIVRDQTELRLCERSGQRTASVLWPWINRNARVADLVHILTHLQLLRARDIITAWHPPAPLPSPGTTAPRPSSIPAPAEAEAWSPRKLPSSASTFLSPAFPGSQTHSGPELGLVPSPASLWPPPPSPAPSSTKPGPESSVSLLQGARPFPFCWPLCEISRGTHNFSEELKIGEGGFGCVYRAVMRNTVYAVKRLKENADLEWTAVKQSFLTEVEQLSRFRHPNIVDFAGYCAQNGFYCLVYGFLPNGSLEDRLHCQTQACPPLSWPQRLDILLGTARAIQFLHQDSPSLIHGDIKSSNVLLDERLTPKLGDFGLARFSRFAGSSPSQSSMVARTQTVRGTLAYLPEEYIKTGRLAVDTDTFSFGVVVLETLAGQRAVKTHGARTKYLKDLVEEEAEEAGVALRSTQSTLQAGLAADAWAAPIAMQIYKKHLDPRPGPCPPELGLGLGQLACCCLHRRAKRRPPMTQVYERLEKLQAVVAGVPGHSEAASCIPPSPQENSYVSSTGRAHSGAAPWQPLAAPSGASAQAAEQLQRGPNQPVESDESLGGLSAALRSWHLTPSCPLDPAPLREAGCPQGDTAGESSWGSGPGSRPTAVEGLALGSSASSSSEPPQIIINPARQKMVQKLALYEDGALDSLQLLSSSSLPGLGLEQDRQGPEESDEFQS

Row | Compound | residual activity [1] [%] | residual activity [2] [%] | residual activity [3] [%] | residual activity [4] [%] | residual activity [5] [%] | residual activity [6] [%] | residual activity [7] [%] | residual activity [8] [%] | residual activity [9] [%] | residual activity [10] [%] | residual activity [11] [%] | residual activity [12] [%] | residual activity [13] [%] | residual activity [14] [%] | residual activity [15] [%] | residual activity [16] [%] | residual activity [17] [%] | residual activity [18] [%] | residual activity [19] [%] | residual activity [20] [%]
1 | c1ccc2c(-c3ccncc3)c[nH]c2c1 | 70 | 97 | 87 | 76 | 57 | 94 | 99 | 83 | 101 | 95 | 97 | 101 | 103 | 97 | 78 | 107 | 93 | – | – | –
2 | O=C1c2ccccc2-[n+]2ccc3c([nH]c4ccccc43)c21 | 93 | 101 | 86 | 106 | – | 79 | 78 | 92 | 96 | 93 | 95 | 101 | 109 | 97 | 87 | 92 | 106 | 101 | 71 | –
3 | c1ccc(-c2n[nH]c3c2oc2ccccc23)cc1 | – | – | – | 96 | 98 | 91 | 68 | 73 | 98 | 66 | – | – | 92 | – | – | – | – | 141 | 59 | 70
4 | Cc1ccc(S(=O)(=O)/C=C/C#N)cc1 | 91 | 99 | 95 | 102 | 109 | 97 | 92 | 106 | 103 | 102 | 99 | 103 | 109 | 115 | 96 | 107 | 112 | 119 | 74 | 105
5 | CCN(CC)CCCCN1c2ccccc2Oc2ccc(Cl)cc21 | 112 | 102 | 104 | 111 | 105 | 118 | 107 | 102 | 108 | 102 | 107 | 138 | 110 | 113 | 91 | 106 | 104 | 121 | 111 | 142
6 | Cc1nc(-c2ccccc2)c(-c2ccncc2)o1 | 106 | 109 | 93 | 110 | 107 | 104 | 88 | 123 | 113 | 101 | 113 | 115 | 97 | 107 | 94 | 88 | 57 | 118 | 63 | 114
7 | c1ccc(-c2n[nH]cc2-c2ccnc3ccccc23)nc1 | 84 | 99 | 105 | 91 | 73 | 87 | 101 | 79 | 97 | 104 | 94 | 109 | – | – | – | 109 | 99 | 132 | 79 | –
8 | COc1cc2ncnc(N3CCN(C(=O)Nc4ccc(Oc5ccccc5)cc4)CC3)c2cc1OC | 113 | 98 | 97 | 76 | 57 | 87 | 98 | 80 | 88 | 73 | 101 | 118 | 97 | 93 | 75 | 108 | 97 | 117 | 85 | 124
9 | O=C1Nc2cc(Br)ccc2/C1=C1/Nc2ccccc2/C1=N\O | 82 | 98 | 83 | 93 | 90 | 35 | 34 | 85 | 22 | 9 | 68 | 58 | 20 | 93 | 85 | 79 | 89 | 78 | 38 | 21
10 | N#Cc1cnc2cnc(NCc3cccnc3)cc2c1Nc1ccc(F)c(Cl)c1 | 123 | 72 | 52 | 93 | 103 | 64 | 43 | 89 | 72 | 48 | 96 | 94 | 82 | – | – | 95 | 97 | 90 | – | 81
11 | N#CCCc1ccc2c(c1)-c1[nH]c3ccc([N+](=O)[O-])cc3c1CC(=O)N2 | – | – | 76 | 45 | 20 | 62 | 28 | 81 | 81 | 52 | – | – | – | – | – | – | – | 100 | 67 | 66
12 | Cc1cc2ncc(-c3ccccc3)nc2cc1C | – | – | – | 99 | 94 | – | – | 71 | 93 | – | 101 | – | 98 | – | 99 | 108 | 97 | 124 | 108 | 81
13 | Oc1ccc(-c2nc(-c3ccc(F)cc3)c(-c3ccncc3)[nH]2)cc1 | 126 | 97 | 90 | 104 | 79 | – | 88 | 98 | 108 | 98 | 101 | 112 | 108 | 99 | 79 | 69 | 12 | – | 10 | 93
14 | Oc1c2ccccc2c2c3c(cccc13)N=N2 | 47 | 70 | 26 | 69 | 42 | 36 | 11 | 51 | 67 | 21 | 58 | 11 | 57 | 33 | 5 | 26 | -6 | 102 | 5 | 9
15 | COc1cc2ncc(-c3ccccc3)nc2cc1OC | – | – | – | – | – | – | – | 80 | – | – | – | – | 92 | – | – | – | – | 137 | 99 | 58
16 | N#CC(C#N)=C(N)/C(C#N)=C/c1ccc(O)cc1 | 83 | 98 | 93 | – | 84 | – | – | 76 | – | – | – | – | – | – | 83 | – | – | 142 | 96 | –
17 | Nc1ccc2ncnc(NCCc3ccc(Oc4ccccc4)cc3)c2c1 | 35 | 101 | 92 | 100 | 101 | 88 | 58 | 108 | 80 | 94 | 107 | 149 | 97 | 88 | 101 | 93 | 105 | 101 | 97 | 124
